Data from PubChem BioAssay (NCATS).
Results filed as inconclusive are left out. Where a call stands in place of a potency, no number is given. Calls of active or inactive are those of the source. The call rests on the fitted dose curve; in most records, active means well fitted inhibition curve with a large enough effect; inconclusive means small, poorly fitted or top-dose-only effect; inactive means no such curve, though single readings can be large or run the other way. Where a SMILES comes first, the peptide text is derived from it. Bridges are numbered along the chain shown (N, C = ends). [ ]: non-standard residue; d: D form. The star is where a group is joined. X1 = CCC(C)C(N)C1=NC(C(=O)*)CS1; dOrn = NCCC[C@@H](N)C(=O)O

Test: P-glycoprotein substrates identified in KB-3-1 adenocarcinoma cell line, qHTS therapeutic library screen (AID 1346986); further: nearly all actives have a fitted effect of over 60% in size;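 further: potency is for cytotoxicity meaning loss of cell viability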
Details: KB-3-1 parental cells viability, CellTiter-Glo, 72 h; series mostly up to 44.5 µM; activity change, negative = cytotoxicity: at the top concentration
Procedure, shortened: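 Resistance attributable to P-gp was assessed by comparing AC50 in KB-8-5-11 with parental KB-3-1 and by tariquidar reversal. Cells were exposed 72 h and viability read by CellTiter-Glo.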
Potency means the concentration at half of the fitted maximal effect.

SMILES | outcome | Potency
O=C(c1ccc(C#Cc2cccc(F)c2)cn1)N1CC2CC2C1 (stereo unspecified) | inactive | –
O=C(O)c1ccc(CCCc2ccc(OCCc3ccc(F)cc3)cc2)o1 | inactive | –
CC1=CC(=O)CC(C)(C)C1CCC(C)OC1OC(COC(=O)c2cc(O)c(O)c(O)c2)C(O)C(O)C1O (stereo unspecified) | inactive [at 17.4 µM] | –
CC(=O)O[C@@H]1[C@H]2[C@@H](OC(=O)c3ccccc3)[C@@H](C)C[C@]2(O)[C@H](OC(C)=O)[C@@]2(C)[C@@H]3CC(C)(C)C(=O)[C@]3(OC(C)=O)C[C@@]12C | inactive [at 17.4 µM] | –
CC(=O)O[C@@H]1C[C@]2(C)[C@@]3(CCC4[C@@]5(C)CC[C@H](O[C@@H]6O[C@H](C(=O)O)[C@@H](O)[C@H](O[C@@H]7O[C@H](CO)[C@H](O)[C@H](O)[C@H]7O[C@@H]7O[C@@H](C)[C@H](O)[C@@H](O)[C@H]7O[C@@H]7OC[C@](O)(CO)[C@H]7O)[C@H]6O[C@@H]6O[C@H](CO)[C@H](O)[C@H](O)[C@H]6O)C(C)(C)C5CC[C@]42C)O[C@@H](O)[C@]12C3CC(C)(C)[C@@H](OC(=O)/C=C/c1ccc(O)c(O)c1)[C@@H]2OC(=O)/C=C/c1ccccc1 (stereo partly specified) | inactive [at 9.29 µM] | –
COC(=O)CC[C@@H](C)[C@H]1CC[C@H]2[C@@H]3CC(=O)[C@H]4C[C@H](OC(C)=O)CC[C@]4(C)[C@H]3CC[C@]12C | inactive | –
Clc1ccc2c(c1)C1=NCCN1c1c(-c3noc(C4CC4)n3)ncn1-2 | inactive | –
CC1(C)CC[C@]2(C(=O)O[C@@H]3O[C@H](CO)[C@@H](O)[C@H](O)[C@H]3O)CC[C@]3(C)C(=CCC4[C@@]5(C)C[C@@H](O)[C@H](O)[C@@](C)(CO)C5CC[C@]43C)C2C1 (stereo partly specified) | inactive [at 17.4 µM] | –
COc1cc(C(C)=O)ccc1O[C@@H]1O[C@H](CO[C@@H]2O[C@@H](C)[C@H](O)[C@@H](O)[C@H]2O)[C@@H](O)[C@H](O)[C@H]1O | inactive [at 17.4 µM] | –
CCC(C)C(N)C1=NC(C(=O)N[C@@H](CC(C)C)C(=O)N[C@H](CCC(=O)O)C(=O)N[C@H](C(=O)N[C@H]2CCCCNC(=O)[C@H](CC(N)=O)NC(=O)[C@@H](CC(=O)O)NC(=O)[C@H](Cc3cnc[nH]3)NC(=O)[C@@H](Cc3ccccc3)NC(=O)[C@H]([C@@H](C)CC)NC(=O)[C@@H](CCCN)NC2=O)[C@@H](C)CC)CS1 (stereo partly specified) (X1-L[dE]IK[dOrn]I[dF]H[dD]N; lactam 4-C) | inactive [at 17.4 µM] | –
CC(C)C1=CC2=CCC3[C@](C)(CCC[C@@]3(C)C(=O)O)C2CC1O (stereo partly specified) | inactive | –
O=C(CCO[C@@H]1O[C@H](CO)[C@@H](O)[C@H](O)[C@H]1O)c1ccc(O)cc1 | inactive | –
CC1(C)CCC(C)(C)c2cc([C@@H](O)C(=O)Nc3ccc(C(=O)O)cc3F)ccc21 | inactive | –
CC(/C=C/C1(O)C2(C)COC1(C)CC(=O)C2)O[C@@H]1O[C@H](CO)[C@@H](O)[C@H](O)[C@H]1O (stereo partly specified) | inactive [at 17.4 µM] | –
C[C@@H]1O[C@@H](O[C@H]2[C@H](OC(=O)C34CCC(C)(C)CC3C3=CCC5C6(C)CC(O)C(O[C@@H]7O[C@H](CO)[C@@H](O)[C@H](O)[C@H]7O)C(C)(C(=O)O)C6CCC5(C)C3(CO)CC4)O[C@H](C)[C@H](O)[C@@H]2O)[C@H](O)[C@H](O)[C@H]1O[C@@H]1OC[C@@H](O)[C@H](O)[C@H]1O (stereo partly specified) | inactive [at 9.29 µM] | –
CCC(=O)N[C@@H]1Cc2ccccc2[C@H](c2ccccc2)C1 | inactive | –

SMILES | outcome | Potency
COc1cccc(-c2ccc([C@@H](Oc3cc(-c4ccc(C[C@H](N)C(=O)O)cc4)nc(N)n3)C(F)(F)F)cc2)c1 | inactive | –
CN1C(=O)c2ccccc2-n2c(nc3ccccc3c2=O)[C@@]12O[C@H]2c1ccccc1 | inactive | –
C[C@@H]1O[C@@H](O[C@H]2[C@H](OC(=O)[C@]34CCC(C)(C)C[C@H]3C3=CCC5[C@@]6(C)CC[C@H](O[C@@H]7O[C@H](CO[C@@H]8OC[C@H](O)[C@H](O)[C@H]8O)[C@@H](O)[C@H](O)[C@H]7O)C(C)(C)C6CC[C@@]5(C)[C@]3(C)C[C@H]4O)OC[C@@H](O)[C@@H]2O)[C@H](O)[C@H](O)[C@H]1O[C@@H]1OC[C@H](O)[C@H](O[C@@H]2OC[C@@H](O)[C@H](O)[C@H]2O)[C@H]1O (stereo partly specified) | inactive [at 9.29 µM] | –
CC1=CCC2C(C)(CO)CCCC2(C)C1CC12OC1C(O)C(CO)=CC2O (stereo unspecified) | inactive | –
O=C(NCC(=O)N1CC[C@H](NC2CCC(O)(c3ccc(-c4ncccn4)cn3)CC2)C1)c1cccc(C(F)(F)F)c1 (stereo partly specified) | inactive | –
C=C1[C@H]2CC[C@]3(O)[C@@](CC[C@@H]4[C@](C)(C(=O)O)CCC[C@]43C)(C2)[C@H]1OC(=O)/C(C)=C\C | inactive [at 17.4 µM] | –
C/C=C1/[C@H](O[C@@H]2O[C@H](CO)[C@@H](O)[C@H](O)[C@H]2O)OC=C(C(=O)OC)[C@H]1CC(=O)O[C@@H]1O[C@H](CO)[C@@H](O)[C@H](O)[C@H]1O | inactive [at 17.4 µM] | –
COC12CC3C(C(C)C1=CC(=O)O2)C(O)C(OC(C)=O)C1C(C)(C)C(OC(C)=O)CCC31C (stereo unspecified) | inactive [at 17.4 µM] | –
COc1ccc2c(c1)OC[C@]1(O)c3cc4c(cc3O[C@H]21)OCO4 | inactive | –
C=CC(C)(O)CC/C=C(\C)C(=O)OC1CC2(C(=O)O)CCC3(C)C(=CCC4C5(C)CCC(OC6OC(COC7OCC(O)C(O)C7O)C(O)C(OC7OCC(O)C(O)C7O)C6OC6OC(CO)C(O)C(O)C6OC6OCC(O)C(O)C6O)C(C)(C)C5CCC43C)C2CC1(C)C (stereo unspecified) | inactive [at 9.29 µM] | –
COc1ccccc1[C@@H]1C2=C(CC(C)(C)CC2=O)Nc2n[nH]c(C(F)(F)F)c21 | inactive | –
COC(=O)CC1(O)C(=O)Nc2ccccc21 (stereo unspecified) | inactive | –
O=c1c2cccnc2n(-c2cccc([N+](=O)[O-])c2)c(=O)n1Cc1ccncc1 | inactive | –
Cc1nc2c(-c3cnc(N)nc3)nc(N3CCOCC3)nc2n1C(C)C | – | 259 nM (active)
O=C1NC(=Nc2ccccc2F)S/C1=C\c1ccc(C(=O)O)cc1 | inactive | –
